# This is part of a sample that, as a whole, favours compounds with a hit. Of some 83,000 tested, about 20% had one in any assay.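 In brief: 96-well plates, 48 h treatment, single concentration, percent growth endpoint.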 Unmarked numbers belong to inactive results. Active and inactive are the calls of the source. How the source made its calls: active means growth percent below 10; inactive means the rest.
# Tested on: NCI-H226 lung
# Assay: NCI-60 one-dose screen, 48 h (100 = growth as untreated, 0 = no growth, -100 = all killed)
# Details: 10 µM unless noted
row,SMILES,growth
1,COc1ccc(-c2cn(-c3cc(OC)c(OC)c(OC)c3)c(=O)n2C(C)=O)cc1,88.1%
2,O=C1NC(=O)c2c1c1c3ccccc3ccc1c1[nH]c3ccc(Br)cc3c21,48.9%
3,O=C(Cn1c2c(c3ccccc31)CCCC2)Nc1ccc(-c2nc3ccccc3s2)cc1,106%
4,COc1ccc(C/C(C)=C(/c2ccc(OCCN3CCCCC3)cc2)c2ccc(OC(=O)NCc3ccccc3)cc2)cc1,-70% (active)
5,CC(C)OC(=O)c1ccc2[nH]c(O)c(C(=Nc3ccc(N(C)C(=O)CN4CCN(C)CC4)cc3)c3ccccc3)c2c1,20.1%
6,COc1cc(N2C(=O)[C@H](O)C2c2ccc(SC)cc2)cc(OC)c1OC (stereo partly drawn),68.6%
7,CCCCOC(=O)OCc1cc(=O)c(O)co1,94.3%
8,COc1ccc(C2=Nc3c/c(=C\c4c(O)[nH]c5ccc(Cl)cc45)ccc3=N2)cc1,66.5%
9,O=C(Nc1cccc([N+](=O)[O-])c1)c1cc2ccccc2cc1O,1.25% (active)
10,O=C(/C=C/c1cn(-c2ccccc2)nc1-c1ccc([N+](=O)[O-])cc1)c1ccc(Cl)cc1,39%
11,CC(C)CCC[C@@H](C)[C@H]1CC[C@H]2[C@@H]3CC=C4C[C@@H](C(C(=O)O)C(=O)O)CC[C@]4(C)[C@H]3CC[C@]12C,-62.9% (active)
12,CN(C)CCNC(=O)c1cccc(-c2cnc3ccc(-c4ccc5c(c4)OCO5)nn23)c1,75.3%
13,N#Cc1c(-c2ccc(Cl)cc2)nc(SCC(=O)NC2=NN=C(c3ccccc3)CS2)[nH]c1=O,106%

# Source: PubChem BioAssay (NCI)
